# From PubChem BioAssay (NCATS)
# Records with an inconclusive call do not appear. Where a call stands in place of a potency, no number is given. More than one record can exist for a structure, and the calls need not agree. The source made the active and inactive calls. The call rests on the fitted dose curve; in most records, active means well fitted curve in the direction sought with a large enough effect; inconclusive means small, poorly fitted or top-dose-only effect, or another doubt; inactive means no such curve, though single readings can be large; an effect the other way counts as inactive or inconclusive.
# Tests used:
# [1] = target: Protein phosphatase 1D (Homo sapiens) (UniProt O15297); experiment: RapidFire Mass Spectrometry qHTS Assay for Modulators of WT P53-Induced Phosphatase 1 (WIP1) (AID 1347424);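 further: amount of dephosphorylated VEPPL-S-QETFS peptide product formed by WIP1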; further: potency means the concentration at half of the fitted maximal effect
# Sequence of Protein phosphatase 1D (Homo sapiens) (O15297 whole entry, looked up): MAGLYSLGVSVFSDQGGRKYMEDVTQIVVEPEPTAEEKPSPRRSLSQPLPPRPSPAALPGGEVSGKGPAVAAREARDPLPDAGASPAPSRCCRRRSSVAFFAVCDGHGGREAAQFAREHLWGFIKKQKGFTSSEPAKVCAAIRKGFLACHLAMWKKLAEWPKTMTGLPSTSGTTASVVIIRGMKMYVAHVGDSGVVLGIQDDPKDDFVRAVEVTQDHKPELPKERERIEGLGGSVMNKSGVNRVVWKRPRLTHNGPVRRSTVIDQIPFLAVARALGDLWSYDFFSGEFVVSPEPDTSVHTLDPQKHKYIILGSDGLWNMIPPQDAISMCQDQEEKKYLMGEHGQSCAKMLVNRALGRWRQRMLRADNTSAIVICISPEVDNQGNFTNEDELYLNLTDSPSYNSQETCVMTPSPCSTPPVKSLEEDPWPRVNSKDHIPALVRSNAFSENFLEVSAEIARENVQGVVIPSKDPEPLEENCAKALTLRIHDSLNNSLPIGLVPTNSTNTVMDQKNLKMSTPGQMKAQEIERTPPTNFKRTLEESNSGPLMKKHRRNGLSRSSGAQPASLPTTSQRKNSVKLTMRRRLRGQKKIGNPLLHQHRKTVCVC
# Method in brief: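 RapidFire mass spectrometry measured dephosphorylated peptide after 5 min room-temperature reaction of 2 uM VEPPL-pS-QETFS with 10 nM WIP1 (50 mM Tris-HCl pH 7.5, 30 mM MgCl2, 0.1 mM EGTA, BSA), following 1 hr compound preincubation; 1 uM isotope-labelled product standard.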
# [2] = Primary qHTS for inhibitors of La Crosse Virus (LACV) - induced cell death in SH-SY5Y cells (AID 1508616);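 further: top concentration of the series differs between compounds; higher means more rescue of cells from virus-induced death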
# Method in brief: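 Rescue of virus-induced death was read as ATPLite luminescence after 6 days at 37C, scaled between DMSO wells with LACV and without virus. Cells were SH-SY5Y, 6000/well, infected at 0.01 MOI after compound addition.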
# [3] = target: Calcium and integrin-binding protein 1 (Homo sapiens) (UniProt Q99828); experiment: Primary qHTS for Identification of Calcium Integrin Binding Protein 1 (CIB1) Competitor (AID 1508620); further: potency means the concentration at half of the fitted maximal effect
# Sequence of Calcium and integrin-binding protein 1 (Homo sapiens) (Q99828 whole entry, looked up): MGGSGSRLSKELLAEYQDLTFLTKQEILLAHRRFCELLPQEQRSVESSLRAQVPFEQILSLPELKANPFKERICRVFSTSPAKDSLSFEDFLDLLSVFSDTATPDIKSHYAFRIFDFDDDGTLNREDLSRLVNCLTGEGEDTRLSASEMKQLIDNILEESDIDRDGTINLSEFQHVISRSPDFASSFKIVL
# Method in brief: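 CIB1-GST (1 uM final) and compound incubated 15 min at room temperature before adding FITC-alphaIIb peptide tracer (100 nM final). Competition for binding read by fluorescence polarization (ex 480, em 540) after another 15 min at room temperature.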
# [4] = Validation qHTS assay for inhibitors of Activation Induced Cytidine Deaminase (AID): UDG Counterscreen signal (AID 1347427)
# Method in brief: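 Fluorescence at 560 nm excitation, 665 nm emission reports UDG signal after 250 mM NaOH (2x) addition and 30 min. Enzymes (AID 1 uM, UDG 2 U/mL, at 4/3x) preincubated 10 min with compound, then 4 h with 4x 250 nM DJC20/DJC23 substrate at room temperature.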
# [5] = target: Single-stranded DNA cytosine deaminase (Homo sapiens) (UniProt Q9GZX7); experiment: Validation qHTS assay for inhibitors of Activation Induced Cytidine Deaminase (AID): AID signal (AID 1347429)
# Sequence of Single-stranded DNA cytosine deaminase (Homo sapiens) (Q9GZX7 whole entry, looked up): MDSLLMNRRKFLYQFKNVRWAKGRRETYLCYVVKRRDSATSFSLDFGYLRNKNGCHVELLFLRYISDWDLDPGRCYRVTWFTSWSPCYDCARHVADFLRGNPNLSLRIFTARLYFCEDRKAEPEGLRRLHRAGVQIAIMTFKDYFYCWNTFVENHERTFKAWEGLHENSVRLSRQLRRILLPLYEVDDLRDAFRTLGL
# Method in brief: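 Compounds (final up to 114 uM) preincubated with AID plus UDG; 250 nM DJC20/DJC23 substrate mix (4x stock) added, 4 hr at room temperature, then NaOH, 30 min. Read 1 fluorescence at 540 nm excitation, 590 nm emission.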
# [6] = target: Calcium and integrin-binding protein 1 (Homo sapiens) (UniProt Q99828); experiment: Validation qHTS for Identification of Calcium Integrin Binding protein 1 (CIB1) Competitor (AID 1508618)
# Method in brief: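 CIB1-GST (1 uM final) in 5 mM HEPES pH 7.4, 125 mM NaCl, 5 mM CaCl2, 0.01% Tween20 was preincubated 15 min at room temperature with compound (up to 114 uM), then FITC-alphaIIb peptide (100 nM) added for 15 min; fluorescence polarization read.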
# [7] = target: Protein phosphatase 1D (Homo sapiens) (UniProt O15297); experiment: Rhodamine-PBP qHTS Assay for Modulators of WT P53-Induced Phosphatase 1 (WIP1) (AID 1347425)
# Method in brief: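 Read-out: Rhodamine-PBP fluorescence (ex 525/em 598 nm) for released Pi, read each minute for 11 min after adding 10 uM VEPPL-pS-QETFS; signal taken as f1 minus pre-substrate f0. Enzyme 5 nM WIP1 with 1 hr room-temperature compound preincubation.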
# [8] = Counterscreen qHTS for small molecule stabilizers of the endoplasmic reticulum resident proteome: GLuc-NoTag assay (AID 1508627); further: potency means the concentration at half of the fitted maximal effect
# Method in brief: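 Counterscreen line: SH-SY5Y-GLuc-NoTag cells, treated with compound 19 hr before a 4 hr, 100 nM thapsigargin calcium depletion. Secreted Gaussia luciferase in the medium was measured by luminescence after coelenterazine was added (0.07x final), with cells unlysed.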
# [9] = target: Calcium and integrin-binding protein 1 (Homo sapiens) (UniProt Q99828); experiment: Confirmatory qHTS for Identification of Calcium Integrin Binding Protein 1 (CIB1) Competitor (AID 1508617); further: nearly all actives have a fitted effect of over 65% in size; further: potency means the concentration at half of the fitted maximal effect
# Method in brief: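 Fluorescence polarization competition: CIB1-GST (1 uM final) in 5 mM HEPES pH 7.4, 125 mM NaCl, 5 mM CaCl2, 0.01% Tween20 preincubated 15 min RT with compound (up to 114 uM), then FITC-alphaIIb peptide (100 nM) added, 15 min RT.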
structure (smiles),measurement,setting,value
Cc1c(C(=O)NN2CCCCC2)nn(-c2ccc(Cl)cc2Cl)c1-c1ccc(Cl)cc1,Potency,[1],inactive
same,Potency,[2],inactive
same,Potency,[3],inactive
OC(CN1CCN(c2cccc(Cl)c2)CC1)C(c1ccccc1)c1ccccc1 (centres undefined),Potency,[4],inactive
same,outcome,[5],inactive
same,Potency,[3],inactive
CCC[C@@H]1C[C@@H](C(=O)N[C@@H]([C@H]2O[C@H](SC)[C@H](O)[C@@H](O)[C@H]2O)[C@@H](C)O)N(C)C1,Potency,[1],inactive
same,Potency,[2],inactive
same,Potency,[3],inactive
Cc1cc(=O)c2c(O)c3c(O)cc(=O)c4c3c3c(cc(O)c1c23)C(C)(C)C=4O,Potency,[1],inactive
same,Potency,[3],inactive
C=C(c1ccc(C(=O)O)cc1)c1cc2c(cc1C)C(C)(C)CCC2(C)C,Potency,[1],4.47 µM (active)
same,Potency,[3],inactive
COCCCOc1ccnc(CS(=O)c2nc3ccccc3[nH]2)c1C (centres undefined),Potency,[1],inactive
same,Potency,[2],inactive
same,Potency,[3],39.8 µM (active) and inactive
O=C1NC(=O)C(c2ccccc2[N+](=O)[O-])=C1Nc1ccc(O)c(Cl)c1,Potency,[4],inactive
same,outcome,[5],inactive
same,Potency,[2],inactive
same,Potency,[3],inactive
CC1(C)C(=O)N(CCN2CCC(C(=O)c3ccc(F)cc3)CC2)c2ccccc21,Potency,[4],inactive
same,outcome,[5],inactive
same,outcome,[6],inactive
same,Potency,[3],inactive
Cc1cccc(C#Cc2ccccc2)n1,Potency,[4],inactive
same,outcome,[5],inactive
same,outcome,[6],inactive
same,Potency,[3],inactive
O=C(CCc1ccc(O)cc1)c1c(O)cc(O)cc1O,Potency,[4],inactive
same,outcome,[5],inactive
same,outcome,[6],inactive
same,Potency,[3],inactive
CC(C)[N+]1(C)[C@@H]2CC[C@H]1CC(OC(=O)C(CO)c1ccccc1)C2 (some centres undefined),Potency,[3],inactive
COC(=O)C1=C(C)NC(C)=C(C(=O)OCCCN2CCC(c3ccccc3)(c3ccccc3)CC2)C1c1cccc([N+](=O)[O-])c1 (centres undefined),Potency,[1],inactive
same,outcome,[7],inactive
same,Potency,[3],inactive
same,Potency,[8],39.8 µM (active)
C[C@H](Cn1cnc2c(N)ncnc21)OCP(=O)(O)O,Potency,[3],inactive
COc1cc2nc(N3CCN(C(=O)C4CCCO4)CC3)nc(N)c2cc1OC (centres undefined),Potency,[1],inactive
same,Potency,[4],inactive
same,outcome,[5],inactive
same,Potency,[2],inactive
same,Potency,[3],inactive
Oc1ccc2ccccc2c1SSc1c(O)ccc2ccccc12,outcome,[5],inactive
same,Potency,[2],inactive
COC(=O)C1=C(C)NC(C)=C(C(=O)OC(C)C)C1c1cccc2nonc12 (centres undefined),Potency,[1],inactive
same,Potency,[2],inactive
same,Potency,[3],inactive
CC[C@]1(O)C[C@H]2CN(CCc3c([nH]c4ccccc34)[C@@](C(=O)OC)(c3cc4c(cc3OC)N(C=O)[C@H]3[C@@](O)(C(=O)OC)[C@H](OC(C)=O)[C@]5(CC)C=CCN6CC[C@]43[C@@H]65)C2)C1,Potency,[1],inactive
same,Potency,[3],inactive
O=C(O)c1cccnc1Nc1cccc(C(F)(F)F)c1,Potency,[4],inactive
same,outcome,[5],inactive
same,outcome,[6],inactive
same,Potency,[3],inactive
O=c1ccc2ccc(O)c(O)c2o1,Potency,[4],inactive
same,outcome,[5],inactive
same,Potency,[2],inactive
same,Potency,[3],inactive
CC(C)c1ccc2c(c1)c(SC(C)(C)C)c(CC(C)(C)C(=O)O)n2Cc1ccc(Cl)cc1,Potency,[4],inactive
same,outcome,[5],inactive
same,Potency,[3],inactive
CNC[C@@H](O)[C@@H](O)[C@H](O)[C@H](O)CO,Potency,[3],inactive
CCN(CC)CCOc1ccc(Nc2ncc3cc(-c4c(Cl)cccc4Cl)c(=O)n(C)c3n2)cc1,Potency,[3],inactive
Cc1cc(C2CCCCC2)n(O)c(=O)c1,Potency,[1],inactive
same,outcome,[7],inactive
same,Potency,[3],inactive
CCN(CC)C(=S)SSC(=S)N(CC)CC,Potency,[1],inactive
same,Potency,[4],inactive
same,outcome,[5],inactive
same,Potency,[2],inactive
same,Potency,[9],14.1 µM (active) and inactive
same,outcome,[6],inactive
same,Potency,[3],44.7 µM (active)
same,Potency,[8],28.2 µM (active)
CN(C)CCCC1(c2ccc(F)cc2)OCc2cc(C#N)ccc21 (centres undefined),Potency,[4],inactive
same,outcome,[5],inactive
same,Potency,[2],inactive
same,outcome,[6],inactive
same,Potency,[3],inactive
Cc1nc(Nc2ncc(C(=O)Nc3c(C)cccc3Cl)s2)cc(N2CCN(CCO)CC2)n1,Potency,[1],inactive
same,outcome,[7],inactive
same,Potency,[3],inactive
NC(=NCc1ccccc1)NC(=O)c1nc(Cl)c(N)nc1N,Potency,[4],inactive
same,outcome,[5],inactive
same,Potency,[2],inactive
same,outcome,[6],inactive
same,Potency,[3],inactive
O=C(CS(=O)Cc1ccco1)NCC=CCOc1cc(CN2CCCCC2)ccn1 (centres undefined),Potency,[3],inactive
NCCCCNCCCN,Potency,[4],inactive
same,outcome,[5],inactive
same,Potency,[2],inactive
same,outcome,[6],inactive
same,Potency,[3],inactive
CC1=C(C(=O)O)N2C(=O)[C@@H](NC(=O)[C@H](N)C3=CCC=CC3)[C@H]2SC1,Potency,[1],inactive
same,Potency,[2],inactive
same,Potency,[3],inactive
COc1c(O)cc2c(c1O)[C@@H]1O[C@H](CO)[C@@H](O)[C@H](O)[C@H]1OC2=O,Potency,[3],inactive
CC(C)c1nc(CN(C)C(=O)N[C@H](C(=O)N[C@@H](Cc2ccccc2)C[C@H](O)[C@H](Cc2ccccc2)NC(=O)OCc2cncs2)C(C)C)cs1,Potency,[1],inactive
same,Potency,[3],inactive
